Molecules are shown by their SMILES. The whole screen tested about 38,000 compounds, of which about 1,200 (3.2%) showed an effect of 50% or more. The median lay at about -58%. This excerpt belongs to a sample that is enriched for strong results.

In this assay the test system is Plasmodium falciparum. Kind of assay: Calibr Malaria Delayed Death Assay SOP. On the set-up: scale not given: in the data most compounds retested in dose-response had high values. The format is functional, organism-based. The note with it: concentration 4.99e-06 (unit not given; other assays of the set use mol/L).
On to `O=C(C1CC(c2ccccc2)=NO1)N1CCc2ccccc21` (configuration not stated), for which the “Percent Effect” value is -20.98%.
The same measure for `Cc1nc2c(c(N(C)Cc3ccccc3-n3cccn3)n1)CCNCC2`: -7.146%; for `COc1cccc(-c2n[nH]cc2CNC2CCN(C3CC3)CC2)c1.Cl`: 18.36%; for `CN(C)C(CNS(=O)(=O)c1cc(F)ccc1F)c1cccn1C` (configuration not stated): 52.76%.
The same measure for `O=C(C1CC1)N1CCC2(CC1)COCCN2Cc1ccc(F)cc1.O=C(O)C(F)(F)F`: -44.57%; for `Cn1cc(CNCCc2cccnc2)c(-c2cccnc2)n1`: -43.46%; for `CNC(=O)COc1ccc(-c2ccccc2)nc1`: -42.95%.
The same measure for `CC(C)n1nnnc1-c1ccc(NC(=O)N(C)CCN(C)C)cc1F`: -66.24%; for `COc1ccc(C2CCCCCN2Cc2cn(C)nc2C)cc1` (configuration not stated): -0.1987%; for `CN(Cc1ccco1)[C@@H]1CN(Cc2cccnc2)C[C@@H]2CCCO[C@@H]21.O=C(O)C(F)(F)F.O=C(O)C(F)(F)F.O=C(O)C(F)(F)F`: 27.09%.
On to `COCc1ncc(-c2nccn2CCS(C)(=O)=O)cn1`, for which the “Percent Effect” value is -109%.
The result for `CS(=O)(=O)Nc1nn(Cc2ccc(F)cc2)cc1Br` reads -19.12%; that for `COc1ccc(C(C(=O)O)N(C)CCN2CCCC2)cc1F` (configuration not stated), -71.16%; that for `CN(C)CC(C)(C)CN1CCC(c2ccnc(-c3cccc(O)c3)c2)C1` (configuration not stated), 69.12%.
The result for `CC(=O)N(C)Cc1ccccc1NC(=O)c1ccccc1C` reads -129.3%.
The result for `O=C(c1cccc(F)c1)N1CC[C@@H]2CN(c3ncccn3)CCO[C@@H]2C1` reads -63.21%; that for `CCOC(=O)N1CCN(C(=O)CCn2ccc3c(OC)cccc32)CC1`, -55.78%; that for `CCc1cnc2c(c1NCc1ccc(OC)cc1)c(=O)n(C)c(=O)n2C`, -5.547%.
`CCN1CC(CN2CCOCC2)Oc2ncccc2C1=O` (configuration not stated): the “Percent Effect” value is -121.7%.
The result for `CN1CC(=O)N(c2ccccc2)CC12CCN(C(=O)c1cnccn1)C2.O=C(O)C(F)(F)F` (configuration not stated) reads -66.28%; that for `O=C(NCc1ccco1)[C@H]1C[C@H]2OCC[C@H]2N(C(=O)c2ccnnc2)C1`, -30.68%.
As for `Cc1ccccc1CN1CCC(CNC(=O)Cn2cncn2)CC1`, the “Percent Effect” value is given as 1.836%.
The same measure for `COc1ccc(NC(=O)c2cnc(N3CCN(C)CC3)nc2C)cc1`: -110.8%; for `Fc1ccccc1CN1CCCN(c2ncnc3[nH]ccc23)CC1`: -95.46%.
For `Cc1ocnc1C(=O)N1CC[C@@H](O)[C@@H](O)[C@H](N2CCC(F)(F)CC2)C1`, the “Percent Effect” value is recorded as -140.1%.
The same measure for `CC(C)[C@H](N)C(=O)N1CCSc2ccccc2C1.Cl`: 73.25%.
As for `Cc1ccc(C(=O)N2CC(=O)N(Cc3cccs3)CC(O)C2)cc1` (configuration not stated), the “Percent Effect” value was -71.11%.
The result for `O=S(=O)(N1CCCC1)N(Cc1ccccc1)CC1CCCO1` (configuration not stated) reads -64.47%; that for `CN(C)CCn1ccnc1C1CCCN(c2ncc(Cl)cc2F)C1` (configuration not stated), 35.69%.
The same measure for `CC[C@H](C)[C@H](N)C(=O)Nc1nc(-c2cnc(N3CCOCC3)nc2)cs1`: -43.38%; for `COc1cccc(-c2n[nH]cc2CNCC2CCS(=O)(=O)C2)c1` (configuration not stated): -56.98%.
The result for `Fc1ccc(CC2CCN(Cc3nccs3)CC2)cc1` reads 0.00383%; that for `CN1C(=O)CC(c2cnn(C)c2)C12CCN(C(=O)c1ccco1)CC2` (configuration not stated), -26.83%.
Regarding `CN1CCCN(C[C@@H]2CN(C(=O)N3CCOCC3)C[C@@H]2CO)CC1`, the “Percent Effect” value is recorded as -70.22%.
The result for `CNC(=O)CNC(=O)Nc1cc(-c2ccccc2)ns1` reads -97.73%; that for `CCCS(=O)(=O)N1C[C@H]2C[C@H](C(=O)Nc3cccnc3)[C@@H](C1)O2`, -54.27%; that for `CCn1cc(CNC(=O)CCc2nnc(-c3ccc(C)s3)o2)cn1`, -44.03%.
The result for `O=C(c1cscn1)N1CCCCC1c1nc2cc(F)ccc2[nH]1` (configuration not stated) reads -66.74%.
The same measure for `COc1ccc(Oc2ccc(C(F)(F)F)cn2)cc1CN1CCCC1`: 49.66%.
In the case of `CC(=O)N1CC[C@H]2[C@H](C[C@@H](Cn3cncn3)N2c2nccs2)C1.O=C(O)C(F)(F)F`, the “Percent Effect” value was -37.22%.
The result for `COc1ccc2[nH]cc(-c3ccnc(N4CCC(C)CC4)n3)c2c1` reads -185.2%; that for `CS(=O)(=O)N1C[C@H]2CN(CC3CC3)C(=O)[C@H]2C1`, -17.38%.
The result for `COc1cccc(CNc2ccc(F)c(Cl)c2)c1O` reads -125.4%; that for `O=C(C1CCOC1)N1C[C@H]2CN(Cc3cccnc3)C(=O)[C@H]2C1.O=C(O)C(F)(F)F` (some centres not stated), -57.45%.
The same measure for `O=C1N(Cc2cccc(F)c2F)CCCC1(O)CNCC1CCCCC1` (configuration not stated): 73.31%; for `c1csc(CN2CCCN(c3ccc(Cn4ccnc4)cn3)CC2)c1`: -41.75%; for `Cc1cc(CN2C[C@H]3CCC[C@@]3(COCc3csc(C)n3)C2)no1.O=C(O)C(F)(F)F`: 11.53%.
With `CCn1cc(CN2CCCN(C3Cc4ccccc4C3)CC2)cn1`, the “Percent Effect” value was 8.565%.
The result for `CNC(=O)CS(=O)(=O)NC1CCC(C)CC1` (configuration not stated) reads 0.5939%; that for `Cc1cc(C)cc(CN2C[C@H]3COC[C@H](N4CCN(C)CC4)[C@H]3C2)c1.O=C(O)C(F)(F)F.O=C(O)C(F)(F)F.O=C(O)C(F)(F)F`, 93.63%; that for `COCCN(Cc1ccoc1)S(=O)(=O)c1cccc(C(F)(F)F)c1`, -154.4%.
The same measure for `CN(C)CCn1c2c(ccc1=O)CCN(C(=O)c1ccoc1)CC2.O=C(O)C(F)(F)F`: -90.05%.

These data come from ChEMBL document CHEMBL3988442, “University of Dundee, Small-Polar-MMV Screening Library” (2021).
